Experimental data published in the OligoGym collection.
Also: reference of the scale not given here.

What follows are sequences tested against KCNMB2 (assay: pooled miR-30 sensor sort-seq; sequence = guide strand). Details: shRNA.
TTAGGATAACACTCTTCTGGTT gave a sensor-assay potency score (higher = more potent) of -1.15. TAACACTCTTCTGGTTTCCTTC gave a sensor-assay potency score (higher = more potent) of -0.332. Sequence TTTGTTAGGATAACACTCTTCT has a sensor-assay potency score (higher = more potent) of 0.649. TAGGGAACTCATAACAGACTGC gave a sensor-assay potency score (higher = more potent) of -0.389. With TTTTGTTAGGATAACACTCTTC the sensor-assay potency score (higher = more potent) was -0.026. Sequence TTATTGTCTCTTCTGTGTGGTA has a sensor-assay potency score (higher = more potent) of -0.319. TAGGATAACACTCTTCTGGTTT was tested, and the sensor-assay potency score (higher = more potent) was 0.203. In the case of TTGATTTTTATTGTCTCTTCTG, the sensor-assay potency score (higher = more potent) is reported as -0.466. TTCCATGACAACATTCACCAGG showed a sensor-assay potency score (higher = more potent) of -0.0986. Work on TGTTAGGATAACACTCTTCTGG yielded a sensor-assay potency score (higher = more potent) of -0.415. In the case of TTTTATTGTCTCTTCTGTGTGG, the sensor-assay potency score (higher = more potent) is reported as 0.163. Sequence TTTATTGTCTCTTCTGTGTGGT has a sensor-assay potency score (higher = more potent) of 0.74.

These sequences were tested against KCNN2 in the same assay as above. Details: shRNA.
Work on ATGAACAACTGTATTTCCCTGG yielded a sensor-assay potency score (higher = more potent) of 0.818. TTGATGAATAGCTTGCAGGAAT gave a sensor-assay potency score (higher = more potent) of -0.859. Sequence TTAGACACCACGATCTCGGGGG has a sensor-assay potency score (higher = more potent) of 1.02. For ATTGATATCAACCACATCGCTC, the sensor-assay potency score (higher = more potent) was -0.533. Work on TACTTTTGCATGATCTATCTTT yielded a sensor-assay potency score (higher = more potent) of -0.0765. With TAATTGATGAATAGCTTGCAGG the sensor-assay potency score (higher = more potent) was -0.772. TTACACTTCTTAATTGATGAAT showed a sensor-assay potency score (higher = more potent) of -0.837. TAGCTTGCAGGAATTTTCGTTG gave a sensor-assay potency score (higher = more potent) of -0.466. With TTCTTAATTGATGAATAGCTTG the sensor-assay potency score (higher = more potent) was -1.14. TTAATTGATGAATAGCTTGCAG was tested, and the sensor-assay potency score (higher = more potent) was 0.193. TTGTCGTAGCTCTCCATCTGAG was tested, and the sensor-assay potency score (higher = more potent) was -1.04. Sequence TTCTCGAAGTCTTCACTCCTTT has a sensor-assay potency score (higher = more potent) of -0.431.

The sequences below were run against KCNN3 in the same assay as above. Details: shRNA.
In the case of TAGATTAACCATGTTTCCCGAA, the sensor-assay potency score (higher = more potent) is reported as -0.326. Work on TTGGTCACTCAGCTTCCTCTGT yielded a sensor-assay potency score (higher = more potent) of -0.263. TTGTCGATCACGAAGAGCTGGA gave a sensor-assay potency score (higher = more potent) of 0.137. For AAAGTTACTAGTTACGTCCTGC, the sensor-assay potency score (higher = more potent) was 0.827. For TAAGTCATACATGACATTCTGC, the sensor-assay potency score (higher = more potent) was 0.0328. With TTCTCCAGGTCTTCGCTCCGGT the sensor-assay potency score (higher = more potent) was -0.356. TACATGACATTCTGCATCTTGG showed a sensor-assay potency score (higher = more potent) of -0.595. Sequence TAGGTCATGGCTATCCGCCAGT has a sensor-assay potency score (higher = more potent) of -0.594. In the case of TTGAAGTTGATCTTGTTGAGGG, the sensor-assay potency score (higher = more potent) is reported as 0.397. TTCTTTAGCAGCTTTGTGTGTT was tested, and the sensor-assay potency score (higher = more potent) was 0.0976. In the case of TTTGGCATGGTCAATCTTCTTT, the sensor-assay potency score (higher = more potent) is reported as -0.404. Sequence ATACATGACATTCTGCATCTTG has a sensor-assay potency score (higher = more potent) of 0.37.
